In the supplement of paper PMC6555819:

Key:
Experiment in all cases: PBM binding z-score (relative to random genomic background probes); higher = stronger binding; sequences stand for … in GC…GCGATTGACAGCGTAGAATGAAGG
[1] = test system: PPARg:RXRa DBDmut IVT, anti-RXR (DBD mutation: RXRa K156A/R161A, NR concentration 270 nM, RXRa partner concentration 90 nM)
Summary of the method: (§1)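 Ligand-free nuclear receptor dimers were applied to custom Agilent 4×180K protein-binding microarrays whose double-stranded probes carried direct-repeat seeds, single-nucleotide variants, half-site ablations and random human genomic background sequences in 34-nt variable regions. Incubation lasted 1 h. Binding z-scores were computed against the random background probes from regression-normalized fluorescence.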

[2] = test system: PPARg:RXRa IVT, anti-PPARg (NR concentration 270 nM, RXRa partner concentration 90 nM)
Summary of the method: as §1

[3] = test system: PPARg DBDmut:RXRa IVT, anti-PPARg (DBD mutation: PPARg1 K132A/R137A, NR concentration 270 nM, RXRa partner concentration 90 nM)
Summary of the method: as §1

[4] = test system: PPARg DBDmut IVT, anti-PPARg (DBD mutation: PPARg1 K132A/R137A, NR concentration 270 nM)
Summary of the method: as §1

[5] = test system: PPARg homodimer (NR concentration 180 nM)
Summary of the method: as §1

[6] = test system: PXR:RXRa (NR concentration 270 nM, RXRa partner concentration 90 nM)
Summary of the method: as §1

[7] = test system: PXR homodimer (NR concentration 270 nM)
Summary of the method: as §1

[8] = test system: RARa:RXR (NR concentration 270 nM, RXRa partner concentration 90 nM)
Summary of the method: as §1

[9] = test system: RARa homodimer (NR concentration 270 nM)
Summary of the method: as §1

[10] = test system: RARb:RXRa (NR concentration 270 nM, RXRa partner concentration 90 nM)
Summary of the method: as §1

GCTATTAGTTGAAAGGGCATCCGAATGATTCTCG
PBM binding z-score [1]: 0.6
PBM binding z-score [2]: 0.576
PBM binding z-score [3]: 0.336
PBM binding z-score [4]: 0.482
PBM binding z-score [5]: 1.17
PBM binding z-score [6]: 0.67
PBM binding z-score [7]: 0.374
PBM binding z-score [8]: 1.21
PBM binding z-score [9]: 0.477
PBM binding z-score [10]: 1.65

ATCTCTAGGTAAAGCTAGTTCAGTGAATGCAAAT
PBM binding z-score [1]: 2.03
PBM binding z-score [2]: 1.83
PBM binding z-score [3]: 0.606
PBM binding z-score [4]: 0.732
PBM binding z-score [5]: 0.371
PBM binding z-score [6]: 1.07
PBM binding z-score [7]: 0.241
PBM binding z-score [8]: 0.383
PBM binding z-score [9]: 0.278
PBM binding z-score [10]: 0.0194

CCTCGGAGGACAGAAGGTCAGAGCTGTCCGCTTT
PBM binding z-score [1]: 0.195
PBM binding z-score [2]: -0.199
PBM binding z-score [3]: -1.36
PBM binding z-score [4]: -1.28
PBM binding z-score [5]: 1.06
PBM binding z-score [6]: 1.35
PBM binding z-score [7]: -0.13
PBM binding z-score [8]: 1.93
PBM binding z-score [9]: 0.441
PBM binding z-score [10]: 2.89

TCTTGTAGATCAAAGGTTATGAAAGCCGAAGCCT
PBM binding z-score [1]: 2.32
PBM binding z-score [2]: 3.32
PBM binding z-score [3]: 0.577
PBM binding z-score [4]: 0.452
PBM binding z-score [5]: 1.12
PBM binding z-score [6]: 1.88
PBM binding z-score [7]: 0.0149
PBM binding z-score [8]: 3.07
PBM binding z-score [9]: -0.114
PBM binding z-score [10]: 1.79

CGAACTAGGTCAAGGACAGTCAATCTCCGCACGC
PBM binding z-score [1]: 8.01
PBM binding z-score [2]: 8.24
PBM binding z-score [3]: 1.66
PBM binding z-score [4]: 1.8
PBM binding z-score [5]: 1.37
PBM binding z-score [6]: 1.25
PBM binding z-score [7]: 0.00572
PBM binding z-score [8]: 2.09
PBM binding z-score [9]: 0.256
PBM binding z-score [10]: 4.08

TTACCTAGGTGAAAGGTCGTTGATGCACGCCTTG
PBM binding z-score [1]: 5.23
PBM binding z-score [2]: 6.14
PBM binding z-score [3]: 1.6
PBM binding z-score [4]: 0.889
PBM binding z-score [5]: 1.73
PBM binding z-score [6]: 3.69
PBM binding z-score [7]: 0.261
PBM binding z-score [8]: 4.82
PBM binding z-score [9]: -0.203
PBM binding z-score [10]: 2.38

CCTATTAGTTGACCATAAGGGCAGCCGAAGCTCG
PBM binding z-score [1]: 0.366
PBM binding z-score [2]: 0.178
PBM binding z-score [3]: -0.234
PBM binding z-score [4]: -0.298
PBM binding z-score [5]: 1.6
PBM binding z-score [6]: 0.00471
PBM binding z-score [7]: 0.575
PBM binding z-score [8]: 0.385
PBM binding z-score [9]: 1.64
PBM binding z-score [10]: 1.29

CGTCCAAGGTCAGAGACGTCAGTGAATGCCGAGT
PBM binding z-score [1]: 2.2
PBM binding z-score [2]: 1.74
PBM binding z-score [3]: -0.306
PBM binding z-score [4]: -0.0249
PBM binding z-score [5]: 1.43
PBM binding z-score [6]: 2.14
PBM binding z-score [7]: 0.599
PBM binding z-score [8]: 2.75
PBM binding z-score [9]: 0.197
PBM binding z-score [10]: 4.37

GGAACGAGGGCAAAGTCGATAGCATCTGTCGACG
PBM binding z-score [1]: 3.57
PBM binding z-score [2]: 3.11
PBM binding z-score [3]: 0.306
PBM binding z-score [4]: 0.0307
PBM binding z-score [5]: -0.309
PBM binding z-score [6]: 0.155
PBM binding z-score [7]: -0.0717
PBM binding z-score [8]: 0.0883
PBM binding z-score [9]: -0.247
PBM binding z-score [10]: 1.87

TCATATAGGTAAACATGTGAAAGTCCGTAAGTTA
PBM binding z-score [1]: 4.4
PBM binding z-score [2]: 3.17
PBM binding z-score [3]: 1.32
PBM binding z-score [4]: 1.79
PBM binding z-score [5]: 0.718
PBM binding z-score [6]: 0.808
PBM binding z-score [7]: 0.34
PBM binding z-score [8]: 0.815
PBM binding z-score [9]: 1.18
PBM binding z-score [10]: 0.412

CAGACAGGGTCAGCTAGGCCAGAGTAGGGACGGC
PBM binding z-score [1]: 0.343
PBM binding z-score [2]: 1.7
PBM binding z-score [3]: -0.372
PBM binding z-score [4]: -0.169
PBM binding z-score [5]: 1.26
PBM binding z-score [6]: 1.72
PBM binding z-score [7]: -0.203
PBM binding z-score [8]: 2.83
PBM binding z-score [9]: -0.174
PBM binding z-score [10]: 3.84

TCTGCTAGGTCAACGATGGACAGCTAATCTGCTA
PBM binding z-score [1]: 3.88
PBM binding z-score [2]: 4.29
PBM binding z-score [3]: 1.56
PBM binding z-score [4]: 0.358
PBM binding z-score [5]: 1.08
PBM binding z-score [6]: 1.32
PBM binding z-score [7]: -0.751
PBM binding z-score [8]: 2.01
PBM binding z-score [9]: -0.131
PBM binding z-score [10]: 3.97

ATCTCTAGGTAATACTCAGTTCAGTGAAGAACGC
PBM binding z-score [1]: 2.77
PBM binding z-score [2]: 1.87
PBM binding z-score [3]: 1.44
PBM binding z-score [4]: 1.47
PBM binding z-score [5]: 1.53
PBM binding z-score [6]: 1.58
PBM binding z-score [7]: 2.24
PBM binding z-score [8]: 0.858
PBM binding z-score [9]: 2.17
PBM binding z-score [10]: 0.79

AGAATGAGGTTATACGTAGATCAGGGTAGAAAGT
PBM binding z-score [1]: 4.24
PBM binding z-score [2]: 2.33
PBM binding z-score [3]: 1.07
PBM binding z-score [4]: 0.356
PBM binding z-score [5]: 1.01
PBM binding z-score [6]: 1.35
PBM binding z-score [7]: 0.929
PBM binding z-score [8]: 1.86
PBM binding z-score [9]: 0.591
PBM binding z-score [10]: 1.59

CCTGCTAGGTTAATGGTCAGCTAAAGCAGCTCGC
PBM binding z-score [1]: 2.01
PBM binding z-score [2]: 1.36
PBM binding z-score [3]: -0.242
PBM binding z-score [4]: -0.61
PBM binding z-score [5]: 0.222
PBM binding z-score [6]: -0.336
PBM binding z-score [7]: -0.337
PBM binding z-score [8]: 0.0339
PBM binding z-score [9]: -0.547
PBM binding z-score [10]: 1.26

AGAATGAGGTTATTAAGATCAGTGAATTGCGGTC
PBM binding z-score [1]: 3.14
PBM binding z-score [2]: 2.61
PBM binding z-score [3]: 0.948
PBM binding z-score [4]: 0.175
PBM binding z-score [5]: 1.22
PBM binding z-score [6]: 1.37
PBM binding z-score [7]: 0.788
PBM binding z-score [8]: 1.35
PBM binding z-score [9]: 0.44
PBM binding z-score [10]: 1.31

GCTTCTAGGTCAACTGATGGTCAGCTAAAGCTCG
PBM binding z-score [1]: 7.69
PBM binding z-score [2]: 7.25
PBM binding z-score [3]: 0.0953
PBM binding z-score [4]: 0.797
PBM binding z-score [5]: 2.01
PBM binding z-score [6]: 1.97
PBM binding z-score [7]: -0.405
PBM binding z-score [8]: 3.16
PBM binding z-score [9]: 0.124
PBM binding z-score [10]: 4.42

TAGCCCAGGTCATGCGGGCCAGTATAGTGTCGGC
PBM binding z-score [1]: 0.638
PBM binding z-score [2]: 2.57
PBM binding z-score [3]: -0.0508
PBM binding z-score [4]: -0.838
PBM binding z-score [5]: 0.868
PBM binding z-score [6]: 2.52
PBM binding z-score [7]: 0.093
PBM binding z-score [8]: 3.04
PBM binding z-score [9]: -0.161
PBM binding z-score [10]: 3.74

TTACCAAGGTGAGCTGAGGGCGTTGATCCAACTC
PBM binding z-score [1]: 1.02
PBM binding z-score [2]: 1.45
PBM binding z-score [3]: 0.0128
PBM binding z-score [4]: -0.0146
PBM binding z-score [5]: -0.525
PBM binding z-score [6]: 3.08
PBM binding z-score [7]: -0.168
PBM binding z-score [8]: 1.11
PBM binding z-score [9]: -0.757
PBM binding z-score [10]: 1.1

TCTATTAGTTGAAGGGCAACCAACGAGTCCGTTT
PBM binding z-score [1]: 2.05
PBM binding z-score [2]: 0.417
PBM binding z-score [3]: 0.246
PBM binding z-score [4]: 1.16
PBM binding z-score [5]: 0.593
PBM binding z-score [6]: 0.786
PBM binding z-score [7]: 0.837
PBM binding z-score [8]: 0.718
PBM binding z-score [9]: 1.55
PBM binding z-score [10]: 1.46

GCGTCTGGGGCAAAGCAGGTTACCATAAGGTTGG
PBM binding z-score [1]: 3.3
PBM binding z-score [2]: 2.33
PBM binding z-score [3]: -0.833
PBM binding z-score [4]: -1.14
PBM binding z-score [5]: 0.154
PBM binding z-score [6]: 0.372
PBM binding z-score [7]: -0.589
PBM binding z-score [8]: 0.843
PBM binding z-score [9]: -1.37
PBM binding z-score [10]: 1.17

AGAATGAGGTTACCAAAGATCAGGGACACGCTTG
PBM binding z-score [1]: 4.01
PBM binding z-score [2]: 3.4
PBM binding z-score [3]: 0.894
PBM binding z-score [4]: 0.0801
PBM binding z-score [5]: 0.873
PBM binding z-score [6]: 1.29
PBM binding z-score [7]: 0.182
PBM binding z-score [8]: 2.1
PBM binding z-score [9]: 0.459
PBM binding z-score [10]: 2.14

TGTTGTAGATCAGCAGGTTAAGAAAGCTGGCCAA
PBM binding z-score [1]: -1.12
PBM binding z-score [2]: -0.254
PBM binding z-score [3]: -0.00533
PBM binding z-score [4]: -1.02
PBM binding z-score [5]: -0.701
PBM binding z-score [6]: -0.454
PBM binding z-score [7]: -0.604
PBM binding z-score [8]: -0.71
PBM binding z-score [9]: -0.587
PBM binding z-score [10]: -0.157

TCATATAGGTAATACGGGTGAAAGTCGGCATCTA
PBM binding z-score [1]: 3.97
PBM binding z-score [2]: 3.5
PBM binding z-score [3]: 0.9
PBM binding z-score [4]: 0.874
PBM binding z-score [5]: 0.552
PBM binding z-score [6]: 0.662
PBM binding z-score [7]: 0.363
PBM binding z-score [8]: 1.01
PBM binding z-score [9]: 1.49
PBM binding z-score [10]: 0.495
